Laboratory results reported in the supplement of paper PMC6897291.
Structures can show the parent of a compound that is named as a salt.

System: RIVA
Experiment: growth inhibition by drug plus 177Lu-lilotomab satetraxetan (1 - RLU/untreated control) (fraction); higher = stronger inhibition
Conditions: 177Lu-lilotomab satetraxetan 0.5 ug/ml
Protocol: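 RIVA (RI-1) ABC-DLBCL cells were pretreated or not for 18 h with 0.5 ug/ml 177Lu-lilotomab satetraxetan (600 MBq/mg), washed and seeded (3000 cells/well) on 384-well plates pre-printed with the Selleck Cambridge Cancer Compound library. Viability was read by RealTime-Glo luminescence on days 3-6 after seeding. Effect = 1 - RLU/mean RLU of the 48 untreated no-drug control wells per plate; Bliss score = (M-E)/(1-Fa).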

| Compound | growth inhibition by drug plus 177Lu-lilotomab satetraxetan (10 nM, time (day): 3) | growth inhibition by drug plus 177Lu-lilotomab satetraxetan (10 nM, time (day): 4) | growth inhibition by drug plus 177Lu-lilotomab satetraxetan (10 nM, time (day): 5) | growth inhibition by drug plus 177Lu-lilotomab satetraxetan (10 nM, time (day): 6) | growth inhibition by drug plus 177Lu-lilotomab satetraxetan (100 nM, time (day): 3) | growth inhibition by drug plus 177Lu-lilotomab satetraxetan (100 nM, time (day): 4) | growth inhibition by drug plus 177Lu-lilotomab satetraxetan (100 nM, time (day): 5) | growth inhibition by drug plus 177Lu-lilotomab satetraxetan (100 nM, time (day): 6) |
| --- | --- | --- | --- | --- | --- | --- | --- | --- |
| COc1ccc(CNC(=O)Nc2ncc([N+](=O)[O-])s2)cc1 | 0.496 | 0.573 | 0.599 | 0.609 | 0.44 | 0.479 | 0.489 | 0.47 |
| C=CC(=O)N1CCC[C@@H](n2nc(-c3ccc(Oc4ccccc4)cc3)c3c(N)ncnc32)C1 | 0.764 | 0.828 | 0.848 | 0.853 | 0.872 | 0.9 | 0.919 | 0.934 |
| Cc1ccnc(NS(=O)(=O)c2ccc(NC(=O)Nc3ccc(S(=O)(=O)Nc4nccc(C)n4)cc3)cc2)n1 | 0.581 | 0.617 | 0.633 | 0.636 | 0.492 | 0.533 | 0.541 | 0.545 |
| O=C(O)CCc1ccc(NCc2cccc(Oc3ccccc3)c2)cc1 | 0.476 | 0.546 | 0.562 | 0.557 | 0.432 | 0.527 | 0.552 | 0.561 |
| CN(C)CCOc1ccc(/C(=C(/CCCl)c2ccccc2)c2ccccc2)cc1 [Toremifene Citrate (Fareston, Acapodene)] | 0.724 | 0.722 | 0.729 | 0.733 | 0.696 | 0.711 | 0.713 | 0.72 |
